# Source: PubChem (National Center for Advancing Translational Sciences (NCATS))
# In the library only some 18% were active in any assay of this set; here they are far more common.
# DT40 TDP1 CPT = growth inhibition of DT40 Tdp1-/-;hTDP1 cells with camptothecin (screen for TDP1 inhibitors). Potency, µM (highest dose often 46.2 µM), for inactives: at the highest dose activity change, negative = growth inhibition, actives largely listed as inhibitors. chicken DT40 Tdp1-/-;hTDP1 cells + 20 nM CPT, ATP luminescence, 48 h. AID 686979. hit rate 12% among 420,000; also: potency is read from the fitted curve at half-maximal effect; % is scaled to controls: 0 for no effect and ±100 for the full control effect; nearly all actives have a fitted effect of over 55% in size
#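 Cell growth measured by CellTiter-Glo luminescence after a minimum 48 h, 37 C compound exposure with 20 nM CPT in Tdp1-knockout DT40 cells stably expressing hTDP1, seeded 400/well; qHTS titration format.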
# IL1B secr inh = blocks inflammasome-driven IL-1 beta release | AID 743279 | hit rate 4.7% among 360,000 | activity change, % at 57.5 µM | THP-1 LPS/ATP IL-1B secretion, AlphaLISA, 16 h; active compounds read low; in the data active = activity change below about -50%; inconclusive = mostly about -30% to -49%; also: % is scaled to controls: 0 for no effect and ±100 for the full control effect
#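 THP-1 cells pretreated 1 hr with compounds (up to 57.5 uM final), then stimulated with LPS (250 ng/mL final) plus ATP (1.25 mM final); secreted IL-1B measured by AlphaLISA after 16 hr, decreased signal indicating inhibition.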
# HepG2 tox = HepG2 cytotoxicity, counter-screen for TGF-b inhibitors; HepG2 CAGA-GFP viability, ATP luminescence, 18 h; Potency, µM (series often up to 46.1 µM), for the others: at the highest dose activity change, negative = cytotoxicity, actives largely listed as cytotoxic; hit rate 0.76% among 410,000; AID 588856; also: potency is read from the fitted curve at half-maximal effect
#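 HepG2 CAGA-GFP cells (1000/well, DMEM with 1% FBS) received compound, then TGF-beta at 500 pg/mL final, and were incubated 18 hours at 37 degrees C. Viability was read by CellTiter-Glo luminescence. Media-only wells were set as complete cell-killing and DMSO as no toxicity.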
# TDP1 cell noCPT = qHTS for Inhibitors of human tyrosyl-DNA phosphodiesterase 1 (TDP1): qHTS in cells in absence of CPT. DT40 Tdp1-/- hTDP1 cells, no CPT, ATP luminescence, 48 h. Potency, µM (highest dose often 46.2 µM), inactives show at the highest dose activity change, negative = growth inhibition, usual class: inhibitors. hit rate 15% among 420,000; also: potency is read from the fitted curve at half-maximal effect; % is scaled to controls: 0 for no effect and ±100 for the full control effect; nearly all actives have a fitted effect of over 55% in size
#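 DT40 Tdp1-/-;hTDP1 cells, no CPT (DMSO vehicle only), 400 cells/well; compounds pin-transferred; ≥48 hr, 37 °C; CellTiter-Glo 30 min RT dark, luminescence read.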
# TDP1 inh = inhibitors of human tyrosyl-DNA phosphodiesterase TDP1; recombinant TDP1, AlphaScreen DNA substrate cleavage; Q9NUW8; hit rate 0.28% among 350,000; AID 485290; Potency, µM (doses to about 130 µM), for inactives: top-dose activity change, negative = inhibition, usual class: inhibitors; also: potency is read from the fitted curve at half-maximal effect; % is scaled to controls: 0 for no effect and ±100 for the full control effect; nearly all actives have a fitted effect of over 40% in size
# Target sequence (Q9NUW8 whole entry, looked up): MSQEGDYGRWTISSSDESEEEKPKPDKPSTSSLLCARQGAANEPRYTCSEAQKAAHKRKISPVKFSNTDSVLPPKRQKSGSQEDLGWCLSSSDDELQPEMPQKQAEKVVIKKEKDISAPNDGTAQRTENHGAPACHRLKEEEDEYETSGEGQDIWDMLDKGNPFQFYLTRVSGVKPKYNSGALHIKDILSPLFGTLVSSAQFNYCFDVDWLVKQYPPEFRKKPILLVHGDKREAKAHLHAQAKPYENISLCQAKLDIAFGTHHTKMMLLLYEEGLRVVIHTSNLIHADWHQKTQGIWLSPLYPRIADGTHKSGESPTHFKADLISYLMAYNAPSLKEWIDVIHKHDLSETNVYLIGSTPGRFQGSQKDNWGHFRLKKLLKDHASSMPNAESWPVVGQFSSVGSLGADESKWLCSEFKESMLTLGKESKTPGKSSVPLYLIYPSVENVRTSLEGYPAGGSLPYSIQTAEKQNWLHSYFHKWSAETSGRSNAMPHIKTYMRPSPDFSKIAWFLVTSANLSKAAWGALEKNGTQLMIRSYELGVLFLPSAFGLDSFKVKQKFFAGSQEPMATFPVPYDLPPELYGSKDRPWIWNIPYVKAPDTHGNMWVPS
#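 Steps: enzyme plus compound, 15 min RT; add biotin/phosphotyrosine-FITC oligonucleotide (15 nM final), react 5 min; add donor/acceptor beads (10 ug/ml final), 10 min; read AlphaScreen. Tdp1 at 1 nM final.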
# TGFb inhibitor = blocks TGF-b signaling; HepG2 CAGA-GFP TGF-b/SMAD3 reporter, GFP fluorescence, 18 h; TGF-beta stimulated, 500 pg/mL final; Potency, µM (highest dose often 46.1 µM), without a hit: at the top dose activity, negative = inhibition, usual class: inhibitors; hit rate 1.2% among 410,000; AID 588855; also: potency is read from the fitted curve at half-maximal effect; % is scaled to controls: 0 for no effect and ±100 for the full control effect; nearly all actives have a fitted effect of over 65% in size
#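 Inhibition was scored as loss of TGF-beta-induced (500 pg/mL final, 18 hours, 37 degrees C) GFP in HEPG2 cells carrying a CAGA-GFP reporter, in DMEM with 1% FBS. Well GFP was summed per cell; Activity was normalised to unstimulated and stimulated DMSO wells, then concentration-response fitting.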
# Active calls of the source: *; ? = inconclusive; nt = not tested or not shown; [ ] = remark or other dose. Unless noted, calls follow the shape of the dose curve; as a rule, active = well fitted curve in the direction sought with a large enough effect; inconclusive = small, poorly fitted or top-dose-only effect, or another doubt; inactive = no such curve, though single readings can be large; an effect the other way counts as inactive or inconclusive.
SMILES,DT40 TDP1 CPT,IL1B secr inh,HepG2 tox,TDP1 cell noCPT,TDP1 inh,TGFb inhibitor
CN(C)c1ccc(CNCc2cccnc2)cc1,2%,16,-11%,-25%,nt,-16%
O=S(=O)(c1cc(Br)c(Br)s1)N1CCN(c2ccccc2)CC1,-23%,nt,-5%,-26%,3%,-1%
CC(C)(C)OC(=O)N1CCC(c2c(C(=O)NCCN3CCCC3)cnn2-c2ccc(Cl)cc2)CC1,?,nt,-34%,23µM*,2%,?
CCc1ncnc2cc(OC)c(OC)cc12,?,nt,nt,-27%,6%,nt
O=C(c1nc2ccccn2c1CN1CCCC(O)C1)N1CCN(C2CCCCC2)CC1 (configuration not stated),3%,4,-1%,17%,1%,-5%
Cc1[nH]n(-c2ccc(Cl)cc2)c(=O)c1N=Nc1cccnc1,18µM*,14,-39%,16µM*,-1%,?
COc1cc(SC)ccc1C(=O)N1CCN(c2ccc(O)cc2)CC1,?,24,-7%,9.2µM*,3%,6%
CCCOc1ccc(C(=O)NC2CCSc3ccccc32)cc1 (configuration not stated),-16%,27,-8%,?,nt,-11%
c1ccc(-c2nc(-c3ccco3)cs2)nc1,15µM*,-8,-15%,16µM*,4%,34%
CCn1c(=O)c2cc(C(=O)NCCc3ccc(OC)c(OC)c3)sc2c2ccccc21,8.2µM*,nt,-15%,7.3µM*,3%,?
COc1cc(OC)cc(C(=O)NC2CCN(CCCOc3ccccc3)CC2)c1,-6%,-52*,-32%,-1%,3%,-7%
CCc1ccc(-n2nc(CO)c(C(=O)NCCCc3ccccc3)n2)cc1,-7%,nt,4%,-15%,-5%,-9%
C[C@@H]1CC=C[C@@H]2[C@H]1C(=O)N(Cc1ccccc1)[C@H]2c1cccc(Br)c1,?,28,1%,?,-1%[56.1 µM],12%
Cc1ccc(/C=N/NC(=O)Cc2ccc(Cl)cc2)c(O)c1,16µM*,65,-53%,21µM*,50µM*,?
Cc1onc(-c2ccccc2)c1C(=O)N1CCN(S(=O)(=O)c2ccccc2Br)CC1,?,37,8%,15µM*,3%,18%
O=C(COc1ccccc1Cl)Nc1cccc(S(=O)(=O)N2CCCC2)c1,16µM*,-21,-29%,21µM*,1%,-7%
N#C/C(=C\c1ccc(N2CCCC2)c([N+](=O)[O-])c1)c1nc2ccccc2[nH]1,-1%,0,-4%,11%,6%,15%
O=C(O)c1ccccc1C(=O)Nc1ccc(Nc2ccc([N+](=O)[O-])cc2[N+](=O)[O-])cc1,-3%,-12,-1%,-17%,nt,16%
CSc1ccc(-c2ccc3c(c2)CC(CNC(=O)Cn2nc(C)nc2C)O3)cc1 (configuration not stated),-24%,nt,nt,-21%,nt,nt
O=C(Nc1ccccc1Oc1ccccc1)c1cc([N+](=O)[O-])ccc1Cl,16µM*,-4,10%,?,3%,1%
CCCOC(=O)c1ccc(Oc2cn[nH]c2-c2ccc(OCC)cc2O)cc1,?,-75*,-111%,?,7%,?
Cc1ccn2cc(-c3ccc(C)c(NS(=O)(=O)c4ccc(Cl)cc4)c3)nc2c1,23µM*,nt,-32%,21µM*,5%,?
CCNc1nc(NCC)nc(N/N=C/c2ccc(O)c(O)c2)n1,23µM*,19,-39%,-4%,5%,-15%
O=C(NC(c1ccc(F)cc1)c1ccc2ccccc2n1)C1CCN(CCOc2ccc(Cl)cc2)CC1 (configuration not stated),21µM*,-27,-94%,21µM*,nt,16µM*
NC(=O)OC[C@@H]1[C@H](NC(=O)/C(=N\OCC(=O)O)c2csc(N)n2)C(=O)N1S(=O)(=O)O,0%,nt,nt,-13%,nt,nt
SMILES,DT40 TDP1 CPT,IL1B secr inh,HepG2 tox,TDP1 cell noCPT,TDP1 inh,TGFb inhibitor
COc1ccc(/C=C2\SC(=O)N(CCNC(=O)Cn3cnnn3)C2=O)cc1,-25%,-28,-46%,-13%,3%,1%
CCn1ncc(C2=NOC(C(=O)NCc3ccc(OC)cc3)C2)c1C (configuration not stated),16µM*,31,-14%,?,6%,-5%
COc1ccc(OC)c(/C=C/C(=O)OCC(=O)N2C(C)CCCC2C)c1 (configuration not stated),?,-28,2%,10µM*,-5%,5%
Cc1ccc(S(=O)(=O)N(C)Cc2ccccc2)cc1C(=O)N1CCCCC1,15µM*,0,-4%,?,0%,-37%
CCC(C)NC(=O)C(Cc1ccccc1)n1cccc1 (configuration not stated),-17%,-16,-17%,-1%,4%,-11%
COc1ccc(S(=O)(=O)N2CCCC(C(=O)Nc3cccc(C(C)=O)c3)C2)cc1 (configuration not stated),?,-10,7%,?,5%,-13%
O=C(CCS(=O)(=O)c1cc2c(cc1Cl)NC(=O)CO2)NCCc1ccc(Cl)cc1,nt,nt,-7%,nt,0%,6%
OC(CN1CCCCC1)c1cc(-c2ccccc2)on1 (configuration not stated),13%,nt,nt,-4%,nt,nt
Nc1ccccc1SC(CC(=O)c1ccccc1)c1ccccc1 (configuration not stated),?,-12,-58%,13µM*,nt,?
CCN(CC)c1ccc(/C=C/C(=O)c2cccnc2)cc1,?,6,-5%,21µM*,5%,-19%
